Compounds without any hit were thinned out: in the full panel of roughly 83,000, 20% have a hit.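 Cells were grown in 96-well plates and exposed to the test compound at a single concentration for 48 hours; results are reported as percent growth, with values below 10 considered active.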
Legend:
Assay in all cases: NCI-60 one-dose screen, 48 h (100 = growth as untreated, 0 = no growth, -100 = all killed)
Details in all cases: 10 µM unless noted
RPMI-8226 leukemia = system: RPMI-8226 leukemia
OVCAR-8 ovarian = system: OVCAR-8 ovarian
OVCAR-4 ovarian = system: OVCAR-4 ovarian
SK-OV-3 ovarian = system: SK-OV-3 ovarian
IGROV1 ovarian = system: IGROV1 ovarian
OVCAR-3 ovarian = system: OVCAR-3 ovarian
HS 578T breast = system: HS 578T breast
NCI/ADR-RES ovarian = system: NCI/ADR-RES ovarian
T-47D breast = system: T-47D breast

Measured: growth

COc1cc(OC)c2cc(C(=O)O)c(=O)oc2c1
inactive: RPMI-8226 leukemia 43% | OVCAR-8 ovarian 94.4% | OVCAR-4 ovarian 130% | SK-OV-3 ovarian 99.9% | IGROV1 ovarian 55.2% | OVCAR-3 ovarian 102% | HS 578T breast 134% | NCI/ADR-RES ovarian 112% | T-47D breast 99.4%

COC(=O)c1ccc2c(c1)nc(-c1ccc(O)c(OC)c1)n2-c1cc(C(C)(C)C)[nH]n1
inactive: RPMI-8226 leukemia 72.8% | OVCAR-8 ovarian 98.8% | OVCAR-4 ovarian 111% | SK-OV-3 ovarian 133% | IGROV1 ovarian 101% | OVCAR-3 ovarian 98.1% | HS 578T breast 98.2% | NCI/ADR-RES ovarian 98.4% | T-47D breast 92.3%

O=C1/C(=C/c2ccc3cccc(Cl)c3n2)SC(=S)N1CCc1ccc(O)cc1
inactive: RPMI-8226 leukemia 82.2% | OVCAR-8 ovarian 92.3% | OVCAR-4 ovarian 96.6% | SK-OV-3 ovarian 93.2% | IGROV1 ovarian 47% | HS 578T breast 73.8% | NCI/ADR-RES ovarian 93% | T-47D breast 65.5%
